# Measured values as given in the supplement of paper PMC8728848.
# About 410 targets per protein were measured; listed, in parts, are those with the strongest signals and a random draw of the rest.
# Key:
# Experiment in all cases: glycan array binding signal (z-score within array); higher = stronger binding
# Conditions in all cases: glycan notation: IUPAC condensed, linker removed
# [1] = target: Fuc(a1-2)Gal(b1-3)GlcNAc(b1-3)GalNAc
# Procedure, shortened: (§1)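 Glycan array data came from 3228 arrays in the Consortium for Functional Glycomics database, and only arrays with an available protein sequence were kept. Glycan names were put into IUPAC-condensed notation, and columns mapping to the same glycan were averaged. The binding signal is a within-array Z-score, averaged across arrays of one protein sequence run at different concentrations or buffers and across linkers. A negative Z-score can be read as non-binding.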
# [2] = target: Fuc(a1-2)Gal(b1-3)[Fuc(a1-4)]GlcNAc(b1-2)Man(a1-3)[Fuc(a1-2)Gal(b1-3)[Fuc(a1-4)]GlcNAc(b1-2)Man(a1-3)]Man(b1-4)GlcNAc(b1-4)GlcNAc
# Procedure, shortened: as §1
# [3] = target: Fuc(a1-2)Gal(b1-4)GlcNAc(b1-3)GalNAc
# Procedure, shortened: as §1
# [4] = target: Fuc(a1-2)Gal(b1-4)GlcNAc(b1-3)[Fuc(a1-2)Gal(b1-4)GlcNAc(b1-6)]GalNAc
# Procedure, shortened: as §1
# [5] = target: Fuc(a1-2)Gal(b1-4)GlcNAc(b1-3)[Fuc(a1-3)[Gal(b1-4)]GlcNAc(b1-6)]Gal(b1-4)Glc
# Procedure, shortened: as §1
# [6] = target: Fuc(a1-2)[Gal(a1-3)]Gal(b1-3)GlcNAc(b1-2)Man(a1-3)[Fuc(a1-2)[Gal(a1-3)]Gal(b1-3)GlcNAc(b1-2)Man(a1-6)]Man(b1-4)GlcNAc(b1-4)GlcNAc
# Procedure, shortened: as §1
# [7] = target: Fuc(a1-2)[Gal(a1-3)]Gal(b1-4)Glc
# Procedure, shortened: as §1
# [8] = target: Fuc(a1-2)[Gal(a1-3)]Gal(b1-4)GlcNAc(b1-3)[Fuc(a1-2)[Gal(a1-3)]Gal(b1-4)GlcNAc(b1-6)]GalNAc
# Procedure, shortened: as §1
# [9] = target: Fuc(a1-2)[Gal(a1-3)]Gal(b1-4)GlcNAc(b1-6)GalNAc
# Procedure, shortened: as §1
# [10] = target: Fuc(a1-2)[GalNAc(a1-3)]Gal(b1-4)GlcNAc(b1-2)Man
# Procedure, shortened: as §1
# [11] = target: Fuc(a1-3)[Gal3S(b1-4)]GlcNAc
# Procedure, shortened: as §1
# [12] = target: Fuc(a1-3)[GalNAc(b1-4)]GlcNAc
# Procedure, shortened: as §1
# Fuc(a1-4)GlcNAc = target: Fuc(a1-4)GlcNAc
# Procedure, shortened: as §1
# [13] = target: Gal(a1-3)[Gal(a1-4)]Gal(b1-4)GlcNAc
# Procedure, shortened: as §1
# [14] = target: Gal(b1-3)GlcNAc(b1-3)Gal(b1-4)GlcNAc(b1-2)[Gal(b1-3)GlcNAc(b1-3)Gal(b1-4)GlcNAc(b1-6)]Man(a1-6)[Gal(b1-3)GlcNAc(b1-3)Gal(b1-4)GlcNAc(b1-2)Man(a1-3)]Man(b1-4)GlcNAc(b1-4)[Fuc(a1-6)]GlcNAc
# Procedure, shortened: as §1
# [15] = target: Gal(b1-3)[Neu5Ac(a2-6)]GalNAc
# Procedure, shortened: as §1
# [16] = target: Gal(b1-3)[Neu5Ac(b2-6)]GalNAc
# Procedure, shortened: as §1
# [17] = target: Gal(b1-4)GlcNAc(a1-6)Gal(b1-4)GlcNAc
# Procedure, shortened: as §1
# [18] = target: Gal(b1-4)GlcNAc(b1-2)[Gal(b1-4)GlcNAc(b1-4)]Man(a1-3)[Gal(b1-4)GlcNAc(b1-2)[Gal(b1-4)GlcNAc(b1-6)]Man(a1-6)]Man(b1-4)GlcNAc(b1-4)GlcNAc
# Procedure, shortened: as §1
# [19] = target: Gal(b1-4)GlcNAc(b1-2)[Gal(b1-4)GlcNAc(b1-4)]Man(a1-3)[GlcNAc(b1-4)][Gal(b1-4)GlcNAc(b1-2)[Gal(b1-4)GlcNAc(b1-6)]Man(a1-6)]Man(b1-4)GlcNAc(b1-4)GlcNAc
# Procedure, shortened: as §1
# [20] = target: Gal(b1-4)GlcNAc(b1-3)Gal(b1-4)GlcNAc(b1-3)Gal(b1-4)GlcNAc(b1-3)Gal(b1-4)GlcNAc(b1-3)Gal(b1-4)GlcNAc(b1-2)Man(a1-3)[Gal(b1-4)GlcNAc(b1-3)Gal(b1-4)GlcNAc(b1-3)Gal(b1-4)GlcNAc(b1-3)Gal(b1-4)GlcNAc(b1-3)Gal(b1-4)GlcNAc(b1-2)Man(a1-6)]Man(b1-4)GlcNAc(b1-4)[Fuc(a1-6)]GlcNAc
# Procedure, shortened: as §1
# [21] = target: Gal(b1-4)GlcNAc(b1-3)Gal(b1-4)GlcNAc(b1-3)[Gal(b1-4)GlcNAc(b1-3)Gal(b1-4)GlcNAc(b1-6)]GalNAc
# Procedure, shortened: as §1
# Gal3S(b1-4)Glc6S = target: Gal3S(b1-4)Glc6S
# Procedure, shortened: as §1
# Gal6P(b1-4)GlcNAc = target: Gal6P(b1-4)GlcNAc
# Procedure, shortened: as §1
# [22] = target: Glc(a1-6)Glc(a1-6)Glc(a1-6)Glc
# Procedure, shortened: as §1
# [23] = target: GlcNAc(b1-3)Gal(b1-4)GlcNAc(b1-2)[GlcNAc(b1-3)Gal(b1-4)GlcNAc(b1-6)]Man(a1-6)[GlcNAc(b1-3)Gal(b1-4)GlcNAc(b1-2)Man(a1-3)]Man(b1-4)GlcNAc(b1-4)GlcNAc
# Procedure, shortened: as §1
# [24] = target: GlcNAc(b1-3)Gal(b1-4)GlcNAc(b1-3)Gal(b1-4)GlcNAc
# Procedure, shortened: as §1
# [25] = target: GlcNAc(b1-3)Gal(b1-4)GlcNAc(b1-3)GalNAc
# Procedure, shortened: as §1
# [26] = target: GlcNAc(b1-4)GlcNAc(b1-4)GlcNAc
# Procedure, shortened: as §1
# [27] = target: GlcNAc(b1-4)GlcNAc(b1-4)GlcNAc(b1-4)GlcNAc(b1-4)GlcNAc
# Procedure, shortened: as §1
# [28] = target: GlcNAc(b1-4)GlcNAc(b1-4)GlcNAc(b1-4)GlcNAc(b1-4)GlcNAc(b1-4)GlcNAc
# Procedure, shortened: as §1
# MurNAc(b1-4)GlcNAc = target: MurNAc(b1-4)GlcNAc
# Procedure, shortened: as §1
# [29] = target: Neu5Ac(a2-3)Gal(b1-3)GlcNAc
# Procedure, shortened: as §1
# Neu5Ac(a2-3)Gal(b1-4)Glc = target: Neu5Ac(a2-3)Gal(b1-4)Glc
# Procedure, shortened: as §1
# [30] = target: Neu5Ac(a2-3)Gal(b1-4)GlcNAc(b1-3)Gal
# Procedure, shortened: as §1
# [31] = target: Neu5Ac(a2-3)Gal(b1-4)GlcNAc(b1-3)Gal(b1-4)GlcNAc
# Procedure, shortened: as §1
# [32] = target: Neu5Ac(a2-3)Gal(b1-4)GlcNAc(b1-6)GalNAc
# Procedure, shortened: as §1
# [33] = target: Neu5Ac(a2-3)Gal(b1-4)[Fuc(a1-3)]GlcNAc
# Procedure, shortened: as §1
# [34] = target: Neu5Ac(a2-3)Gal(b1-4)[Fuc(a1-3)]GlcNAc(b1-3)Gal(b1-4)[Fuc(a1-3)]GlcNAc(b1-3)Gal(b1-4)[Fuc(a1-3)]GlcNAc
# Procedure, shortened: as §1
# [35] = target: Neu5Ac(a2-3)Gal(b1-4)[Fuc(a1-3)]GlcNAc(b1-3)GalNAc
# Procedure, shortened: as §1
# Neu5Ac(a2-3)GalNAc = target: Neu5Ac(a2-3)GalNAc
# Procedure, shortened: as §1
# [36] = target: Neu5Ac(a2-3)[Neu5Ac(a2-6)]GalNAc
# Procedure, shortened: as §1
# Neu5Ac(a2-6)Gal(b1-4)Glc = target: Neu5Ac(a2-6)Gal(b1-4)Glc
# Procedure, shortened: as §1
# [37] = target: Neu5Ac(a2-6)Gal(b1-4)GlcNAc(b1-2)Man(a1-3)[Neu5Ac(a2-6)Gal(b1-4)GlcNAc(b1-2)Man(a1-6)]Man(b1-4)GlcNAc(b1-4)GlcNAc
# Procedure, shortened: as §1
# [38] = target: Neu5Ac(a2-6)Gal(b1-4)GlcNAc(b1-2)Man(a1-6)[Man(a1-3)]Man(b1-4)GlcNAc(b1-4)GlcNAc
# Procedure, shortened: as §1
# [39] = target: Neu5Ac(a2-6)Gal(b1-4)GlcNAc(b1-3)Gal(b1-4)GlcNAc(b1-3)Gal(b1-4)GlcNAc(b1-2)Man(a1-3)[Neu5Ac(a2-6)Gal(b1-4)GlcNAc(b1-3)Gal(b1-4)GlcNAc(b1-3)Gal(b1-4)GlcNAc(b1-2)Man(a1-6)]GalNAc
# Procedure, shortened: as §1
# [40] = target: Neu5Ac(a2-6)Gal(b1-4)GlcNAc(b1-3)Gal(b1-4)[Fuc(a1-3)]GlcNAc(b1-3)Gal(b1-4)[Fuc(a1-3)]GlcNAc
# Procedure, shortened: as §1
# [41] = target: Neu5Ac(a2-6)GlcNAc(b1-4)GlcNAc(b1-4)GlcNAc
# Procedure, shortened: as §1
# [42] = target: Neu5Ac(a2-8)Neu5Ac(a2-3)Gal(b1-3)GalNAc(b1-4)[Neu5Ac(a2-8)Neu5Ac(a2-3)]Gal(b1-4)Glc
# Procedure, shortened: as §1
# [43] = target: Neu5Ac(a2-8)Neu5Ac(a2-8)Neu5Ac
# Procedure, shortened: as §1
binder,measurement,setting,value
"MSMEG3662-2a (Mycobacterium smegmatis), A0QYH7_MYCS2 (protein) MGDTLTAGQKLERGGSLQSGNGAYTLTLQDDGNLVLYARDKAVWSTGTNGQDVVRAEVQTDGNFVLYTAEKPVWHTDTKGKKEVKLVLQDDRNLVLYAKDGPAWSSKTDTTEPPPPAPEPEKEAEVAPAAAEEAAPAPVAEPAPAEPAPAAPPPAPPAPRTYTVVSGDTLWAIAERFYGDGSKYQQIADASGIANPDLIHPGQVLTIP",glycan array binding signal (z-score),[1],-0.084
same,glycan array binding signal (z-score),[2],0.02
same,glycan array binding signal (z-score),[3],0.35
same,glycan array binding signal (z-score),[4],-0.023
same,glycan array binding signal (z-score),[5],-0.103
same,glycan array binding signal (z-score),[6],-0.102
same,glycan array binding signal (z-score),[7],-0.24
same,glycan array binding signal (z-score),[8],0.285
same,glycan array binding signal (z-score),[9],-0.124
same,glycan array binding signal (z-score),[10],-0.046
same,glycan array binding signal (z-score),[11],-0.028
same,glycan array binding signal (z-score),[12],0.413
same,glycan array binding signal (z-score),Fuc(a1-4)GlcNAc,11.1
same,glycan array binding signal (z-score),[13],-0.039
same,glycan array binding signal (z-score),[14],0.25
same,glycan array binding signal (z-score),[15],-0.105
same,glycan array binding signal (z-score),[16],0.064
same,glycan array binding signal (z-score),[17],-0.067
same,glycan array binding signal (z-score),[18],-0.118
same,glycan array binding signal (z-score),[19],-0.186
same,glycan array binding signal (z-score),[20],0.159
same,glycan array binding signal (z-score),[21],0.038
same,glycan array binding signal (z-score),Gal3S(b1-4)Glc6S,-0.107
same,glycan array binding signal (z-score),Gal6P(b1-4)GlcNAc,-0.205
same,glycan array binding signal (z-score),[22],-0.182
same,glycan array binding signal (z-score),[23],-0.017
same,glycan array binding signal (z-score),[24],-0.131
same,glycan array binding signal (z-score),[25],-0.121
same,glycan array binding signal (z-score),[26],3.59
same,glycan array binding signal (z-score),[27],8.12
same,glycan array binding signal (z-score),[28],13.9
same,glycan array binding signal (z-score),MurNAc(b1-4)GlcNAc,1.49
same,glycan array binding signal (z-score),[29],-0.039
same,glycan array binding signal (z-score),Neu5Ac(a2-3)Gal(b1-4)Glc,0.572
same,glycan array binding signal (z-score),[30],-0.15
same,glycan array binding signal (z-score),[31],0.065
same,glycan array binding signal (z-score),[32],-0.234
same,glycan array binding signal (z-score),[33],-0.124
same,glycan array binding signal (z-score),[34],-0.044
same,glycan array binding signal (z-score),[35],0.43
same,glycan array binding signal (z-score),Neu5Ac(a2-3)GalNAc,-0.06
same,glycan array binding signal (z-score),[36],-0.161
same,glycan array binding signal (z-score),Neu5Ac(a2-6)Gal(b1-4)Glc,-0.068
same,glycan array binding signal (z-score),[37],-0.046
same,glycan array binding signal (z-score),[38],-0.14
same,glycan array binding signal (z-score),[39],0.293
same,glycan array binding signal (z-score),[40],-0.129
same,glycan array binding signal (z-score),[41],1.58
same,glycan array binding signal (z-score),[42],0.097
same,glycan array binding signal (z-score),[43],-0.147
